# Test results: the supplement of paper PMC6555819
# Tests used:
# Assay in all cases: PBM binding z-score (relative to random genomic background probes); higher = stronger binding; sequences stand for … in GC…GCGATTGACAGCGTAGAATGAAGG
# [1] = tested on: FXR:RXRa (NR concentration 270 nM, RXRa partner concentration 90 nM)
# Summary of the method: (§1)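 Ligand-free nuclear receptor dimers were applied to custom Agilent 4×180K protein-binding microarrays whose double-stranded probes carried direct-repeat seeds, single-nucleotide variants, half-site ablations and random human genomic background sequences in 34-nt variable regions. Incubation lasted 1 h. Binding z-scores were computed against the random background probes from regression-normalized fluorescence.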
# [2] = tested on: LXRa:RXRa (NR concentration 270 nM, RXRa partner concentration 90 nM)
# Summary of the method: as §1
# [3] = tested on: LXRa homodimer (NR concentration 270 nM)
# Summary of the method: as §1
# [4] = tested on: LXRb:RXRa (NR concentration 270 nM, RXRa partner concentration 90 nM)
# Summary of the method: as §1
# [5] = tested on: LXRb homodimer (NR concentration 270 nM)
# Summary of the method: as §1
# [6] = tested on: PPARa:RXRa (NR concentration 270 nM, RXRa partner concentration 90 nM)
# Summary of the method: as §1
# [7] = tested on: PPARg:RXRa (NR concentration 180 nM, RXRa partner concentration 90 nM)
# Summary of the method: as §1
# [8] = tested on: PPARg:RXRa 270nM:90nM, anti-RXR (NR concentration 270 nM, RXRa partner concentration 90 nM)
# Summary of the method: as §1
# [9] = tested on: PPARg:RXRa 30nM:10nM, anti-RXR (NR concentration 30 nM, RXRa partner concentration 10 nM)
# Summary of the method: as §1
# [10] = tested on: PPARg:RXRa 90nM:30nM, anti-RXR (NR concentration 90 nM, RXRa partner concentration 30 nM)
# Summary of the method: as §1
# [11] = tested on: PPARg:RXRa DBDmut IVT, anti-RXR (DBD mutation: RXRa K156A/R161A, NR concentration 270 nM, RXRa partner concentration 90 nM)
# Summary of the method: as §1
# [12] = tested on: PPARg:RXRa IVT, anti-PPARg (NR concentration 270 nM, RXRa partner concentration 90 nM)
# Summary of the method: as §1
# [13] = tested on: PPARg DBDmut:RXRa IVT, anti-PPARg (DBD mutation: PPARg1 K132A/R137A, NR concentration 270 nM, RXRa partner concentration 90 nM)
# Summary of the method: as §1
# [14] = tested on: PPARg DBDmut IVT, anti-PPARg (DBD mutation: PPARg1 K132A/R137A, NR concentration 270 nM)
# Summary of the method: as §1
# [15] = tested on: PPARg homodimer (NR concentration 180 nM)
# Summary of the method: as §1
# [16] = tested on: PXR:RXRa (NR concentration 270 nM, RXRa partner concentration 90 nM)
# Summary of the method: as §1
# [17] = tested on: PXR homodimer (NR concentration 270 nM)
# Summary of the method: as §1
# [18] = tested on: RARa:RXR (NR concentration 270 nM, RXRa partner concentration 90 nM)
# Summary of the method: as §1
# [19] = tested on: RARa homodimer (NR concentration 270 nM)
# Summary of the method: as §1
# [20] = tested on: RARb:RXRa (NR concentration 270 nM, RXRa partner concentration 90 nM)
# Summary of the method: as §1
Sequence,PBM binding z-score [1],PBM binding z-score [2],PBM binding z-score [3],PBM binding z-score [4],PBM binding z-score [5],PBM binding z-score [6],PBM binding z-score [7],PBM binding z-score [8],PBM binding z-score [9],PBM binding z-score [10],PBM binding z-score [11],PBM binding z-score [12],PBM binding z-score [13],PBM binding z-score [14],PBM binding z-score [15],PBM binding z-score [16],PBM binding z-score [17],PBM binding z-score [18],PBM binding z-score [19],PBM binding z-score [20]
CCCACTGGGCCATCAGGTCATTGATATCAACGTT,1.16,1.11,1.5,1.63,-0.17,2.74,2.87,3.57,1.18,2.86,3.84,5.07,0.243,0.0844,2.19,1.57,0.893,1.95,0.424,2.04
TCTATTAATTGAAGGGCAACCGACGAGTCCGTTT,0.489,1,1.77,0.808,0.497,1.16,0.0188,1.99,3.93,2.74,2.49,0.956,0.163,1.02,1.56,0.915,1.96,0.829,1.43,1.45
CGTCCAAGGTCAATGCTAGGTCAGGGAAAGCATT,6.82,5.42,2.86,4.1,0.919,5.17,4.49,4.52,1.47,3.37,2.8,4.06,-0.00201,-0.912,3.8,4.55,0.675,5.55,0.824,5.31
TCTTGTGGATCAACAGGAGGTTAAGAAAGATCGA,0.0119,1.31,-0.115,0.808,-0.625,1.19,0.00768,1.18,2.49,1.87,1.35,0.812,0.186,1.07,0.476,0.621,-0.304,0.932,-0.244,0.59
TCTTGTAGATCAGCAGGCTAAGAAAGCTGGCCAA,-0.304,-0.495,-0.573,-0.216,-0.933,0.0616,-0.735,0.857,2.22,1.47,1.35,0.0627,-0.91,-0.15,-1.56,-0.333,-0.655,-0.459,-0.665,-0.469
GCTGCTAGGTCAACTGATGGTCAGCTCAAGCTCG,4.04,3.02,0.195,2.03,0.0529,3.43,2.32,2.98,0.574,1.74,4.88,3.98,-0.00259,-0.768,2.12,1.66,-0.637,2.9,-0.413,4.23
AATCAAAGTTCACTAGGTAACGTAAGATTCAGCT,4.99,5.49,4.91,3.21,1.43,4.48,5.39,4.91,2.47,3.92,2.41,4.17,1.22,1.64,2.31,3.75,2,2.5,1.15,4.72
GCTGCTAGATCAACTGATGGTCAGCTAAAGCTCG,-0.351,-0.658,-0.708,-0.94,-1.09,-0.675,-0.337,-0.606,-0.466,-0.434,-0.127,-0.576,-0.911,-0.65,-0.483,-0.788,-0.885,-0.512,-1.53,-0.39
CGTCAAAGTCCAACTAAGGTAACGTAAAGCACGC,0.904,0.0247,0.14,-0.00355,0.104,0.088,0.536,-0.0783,-0.0174,0.18,0.179,0.394,0.436,-0.503,0.498,0.234,0.179,1.23,0.41,1.9
CCTCGGAGGACAACAGGAGTTCAGAGCTGCCAGA,0.094,0.777,1.72,-0.123,-0.822,0.00336,0.0297,-0.913,-1.16,-1.11,-0.298,-1,-2.34,-1.22,0.513,1.92,1.78,0.366,0.371,1.67
CCTAGCAGGCCAATCTGGGTCACTCACGGCTTGA,0.571,1.17,-0.195,0.493,-0.78,2.81,1.85,1.92,-0.256,1.18,4.16,4.93,-0.714,-0.428,0.645,0.777,-0.161,1.18,-0.509,1.56
CGTCAAAGTTCAACTAAGGTAACGTACAGCACGC,7.43,6.41,4.76,4.34,2.05,5.25,5.21,5.62,2.85,4.59,0.621,2.54,0.979,0.528,3.88,5.9,4.77,4.72,2.23,5.42
GCTGCTAGGTCAGGTTCGTCAGCTAACGGGTACG,1.58,0.945,-0.287,0.33,-0.46,1.6,0.685,1.21,-0.222,0.283,3.23,2.23,-0.735,-0.897,0.459,0.538,-0.243,0.887,-0.894,3.17
CCGACTGGGGCAAGGTTACCATTACGCACAGCCA,0.0277,0.227,-0.221,0.492,-0.9,1.75,2.79,3.17,0.732,2.4,2.66,3.49,-0.296,-0.507,0.706,0.214,-0.376,0.792,0.0733,1.56
